According to PubChem BioAssay (Tox21):
Where “and” joins values, the source holds several entries; their conditions need not be identical. Equal entries are not always repeated. Results filed as inconclusive are left out. Where a call stands in place of a potency, no number is given. Where a structure was tested more than once in an assay, its records may differ in their call. Calls of active or inactive are those of the source. Unless noted, calls follow the shape of the dose curve; as a rule, active = well fitted curve in the direction sought with a large enough effect in the repeat runs; inconclusive = weak or mixed curves; inactive = no such curve, though single readings can be large; an effect the other way counts as inactive or inconclusive.

Assays:
[1] = qHTS assay to identify small molecule agonists of the hypoxia (HIF-1) signaling pathway - cell viability counter screen (AID 1224844; calls by dose curve; also: nearly all actives have a fitted effect of over 50% in size)
How it was run: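 Luminescent ATP content (CellTiter-Glo, 30 min, room temperature) served as the viability measure in HRE-bla ME-180 cells exposed to compounds for 17 hrs in low-serum medium (0.5% dialyzed FBS).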

[2] = qHTS assay to identify small molecule agonists of H2AX (AID 1224845; active = well fitted activation curve with a large enough effect in the signal ratio in the repeat runs, not every such curve was filed as active; the % refers to the signal ratio)
How it was run: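 Phospho-H2AX Ser139 measured by HTRF (ex 320 nm; em 665 and 620 nm) after 24 hr antibody incubation. Compounds, 15 concentrations, 0.76% DMSO, were applied to CHO-K1 cells for 3hr at 37C before lysis.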

[3] = qHTS assay to identify small molecule agonists of the hypoxia (HIF-1) signaling pathway (AID 1224846; active = well fitted activation curve with a large enough effect in the signal ratio in the repeat runs, not every such curve was filed as active; the % refers to the signal ratio)
How it was run: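 Measured by blue/green FRET after loading CCF4-AM: beta-lactamase expressed from a hypoxia response element in ME-180 cells. Test agents were delivered in DMSO and left 17 hrs; cells had been plated 5 hrs earlier in low-serum (0.5% dialyzed FBS) medium.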

[4] = qHTS assay to identify small molecule agonists of H2AX - cell viability counter screen (AID 1224847; calls by dose curve;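 also: wild-type CHO-K1 cells; top concentration of the series differs between compounds; nearly all actives have a fitted effect of over 30% in size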)
How it was run: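 CHO-K1 wt, 1000 cells/well, o/n 37C; cpds 15 conc, 3 h 37C, 0.76% DMSO; CellTiter-Glo, 30 min RT, luminescence.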

[5] = qHTS RealTime-Glo MT Cell Viability Assay in HepG2 cells - 24 hour (AID 1224867); also: nearly all actives have a fitted effect of over 50% in size
How it was run: (§1)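 qHTS, HepG2, 600 cells/well, RealTime-Glo (NanoLuc + prosubstrate) added with cells; 5 h preincubation; DMSO compound addition; 37 C; luminescence at 0/8/16/24/32/40 h.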

[6] = qHTS RealTime-Glo MT Cell Viability Assay in HEK293 cells - 32 hour (AID 1224868); also: nearly all actives have a fitted effect of over 50% in size; also: potency is read from the fitted curve at half-maximal effect
How it was run: (§2)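 Assay medium contained NanoLuc luciferase plus cell-permeant prosubstrate, added with HEK293 cells at 600 cells/well. After 5 h at 37 C/5% CO2 compounds were added; plates stayed at 37 C for 40 h with serial luminescence reads.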

[7] = A CellTox Green Cytotoxicity Assay to monitor cytotoxicity in HEK293 cells - 0 hour (AID 1224869); also: nearly all actives have a fitted effect of over 50% in size
How it was run: (§3)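 Each value comes from one timepoint of a single continuous run in which HEK293 cells with CellTox Green were exposed to compound for up to 40 h at 37 C, dye fluorescence rising with cell death.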

[8] = qHTS RealTime-Glo MT Cell Viability Assay in HepG2 cells - 40 hour (AID 1224870); also: nearly all actives have a fitted effect of over 50% in size
How it was run: (§4)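 Real-time viability: cells seeded at 600 per well together with NanoLuc and cell-permeant prosubstrate, compounds added after 5 h incubation. Luminescence tracked at 0, 8, 16, 24, 32 and 40 h of exposure.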

[9] = A CellTox Green Cytotoxicity Assay to monitor cytotoxicity in HEK293 cells - 40 hour (AID 1224871); also: nearly all actives have a fitted effect of over 45% in size
How it was run: as §3

[10] = qHTS RealTime-Glo MT Cell Viability Assay in HEK293 cells - 16 hour (AID 1224872); also: nearly all actives have a fitted effect of over 50% in size; also: potency is read from the fitted curve at half-maximal effect
How it was run: as §2

[11] = qHTS RealTime-Glo MT Cell Viability Assay in HepG2 cells - 8 hour (AID 1224873); also: nearly all actives have a fitted effect of over 55% in size
How it was run: as §4

[12] = qHTS RealTime-Glo MT Cell Viability Assay in HEK293 cells - 40 hour (AID 1224874); details: RealTime-Glo luminescence; max response: stronger effect = lower value; also: nearly all actives have a fitted effect of over 50% in size; also: potency is read from the fitted curve at half-maximal effect
How it was run: (§5)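 qHTS format; HEK293 cells with NanoLuc/prosubstrate reagent, 37 C/5% CO2 for 5 h pre-dosing; compounds 23 nL in DMSO; luminescence at each time point reflects viable cells.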

[13] = qHTS RealTime-Glo MT Cell Viability Assay in HepG2 cells - 32 hour (AID 1224877); also: nearly all actives have a fitted effect of over 55% in size
How it was run: as §1

[14] = A CellTox Green Cytotoxicity Assay to monitor cytotoxicity in HepG2 cells - 24 hour (AID 1224878); also: nearly all actives have a fitted effect of over 45% in size
How it was run: (§6)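 Continuous culture of HepG2 cells with a membrane-impermeant DNA dye; rising fluorescence marks dead cells. Compound exposure lasted up to 40 h at 37 C, with reads every 8 h from 0 h.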

[15] = A CellTox Green Cytotoxicity Assay to monitor cytotoxicity in HepG2 cells - 40 hour (AID 1224879); also: nearly all actives have a fitted effect of over 40% in size
How it was run: as §6

[16] = A CellTox Green Cytotoxicity Assay to monitor cytotoxicity in HEK293 cells - 24 hour (AID 1224875); also: nearly all actives have a fitted effect of over 45% in size
How it was run: as §3

[17] = qHTS RealTime-Glo MT Cell Viability Assay in HEK293 cells - 0 hour (AID 1224880); also: top concentration of the series differs between compounds; nearly all actives have a fitted effect of over 45% in size
How it was run: as §5

[18] = qHTS assay to identify small molecule antagonists of the estrogen related receptor (ERR) signaling pathway from Tox21 library (AID 1224848); also: nearly all actives have a fitted effect of over 50% in size
How it was run: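 Reading was by luminescence 30 min after ONE-Glo addition. Before that, ERR cells at 2,000 per well had rested 6 h at 37 C/5% CO2 and then received pin-tooled compounds in DMSO for 18 h at 37 C.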

[19] = qHTS assay to identify small molecule agonists of the estrogen related receptor (ERR) signaling pathway from Tox21 library (AID 1224849; calls by dose curve; also: nearly all actives have a fitted effect of over 15% in size); details: ERR reporter cell line, ONE-Glo luciferase, 18 h; at 92.4 µM (top of the series)
How it was run: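 We plated ERR reporter cells, waited 6 h, added compounds in DMSO by pin tool and incubated them 18 h at 37 C. ONE-Glo was then added and luminescence read after 30 min.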

[20] = A CellTox Green Cytotoxicity Assay to monitor cytotoxicity in HepG2 cells - 16 hour (AID 1224876); also: nearly all actives have a fitted effect of over 45% in size
How it was run: as §6

For `CCCCSP(=O)(SCCCC)SCCCC`, the Potency [1] was “inactive”, the Potency [2] was “inactive” and the outcome [3] was “inactive”. The Potency [4] was “inactive”, the Potency [5] was “inactive” and the Potency [6] was “inactive”. For the same molecule, the Potency [7] was “inactive”, the Potency [8] was “inactive” and the Potency [9] was “inactive”. The Potency [10] was “inactive”, the Potency [11] was “inactive” and the max response [12] was -17.8% (inactive) and -14.6% (inactive). For the same molecule, the Potency [13] was “inactive”, the Potency [14] was “inactive” and the Potency [15] was “inactive”.

For `C=C(C)C#N`, the Potency [1] was “inactive”, the Potency [2] was “inactive” and the outcome [3] was “inactive”. For the same molecule, the Potency [4] was “inactive”, the Potency [5] was “inactive” and the Potency [6] was “inactive and 5.49 µM (active)”. For the same molecule, the Potency [7] was “inactive”, the Potency [8] was “inactive” and the Potency [9] was “inactive”. The Potency [10] was “inactive and 21.9 µM (active)”, the Potency [12] was 5.49 µM (active) and the max response [12] was 3.27% (inactive). The Potency [16] was “inactive”, the Potency [13] was “inactive” and the Potency [14] was “inactive”. The Potency [15] was “inactive” and the Potency [17] was “inactive”.

With `CCOP(=O)(OCC)OCC` the Potency [1] was “inactive”, the Potency [2] was “inactive” and the outcome [3] was “inactive”. For the same molecule, the Potency [4] was “inactive”, the Potency [18] was “inactive” and the activity change, positive = activation [19] was -7.79% (inactive) and 1.86% (inactive). The Potency [5] was “inactive”, the Potency [6] was “inactive” and the Potency [7] was “inactive”. The Potency [8] was “inactive”, the Potency [9] was “inactive” and the Potency [10] was “inactive”. The max response [12] was 0.385% (inactive) and 0.0295% (inactive), the Potency [13] was “inactive” and the Potency [14] was “inactive”. The Potency [15] was “inactive”.

For `CNC(=O)Oc1cccc2c1OC(C)(C)C2`, the Potency [1] was “inactive”, the Potency [2] was “inactive” and the outcome [3] was “inactive”. The Potency [4] was “inactive”, the Potency [18] was “inactive” and the activity change, positive = activation [19] was 3.12% (inactive) and 1.27% (inactive). For the same molecule, the Potency [5] was “inactive”, the Potency [6] was “inactive” and the Potency [7] was “inactive”. The Potency [8] was “inactive”, the Potency [9] was “inactive” and the Potency [10] was “inactive”. The Potency [11] was “inactive”, the max response [12] was -0.656% (inactive) and 0.539% (inactive) and the Potency [16] was “inactive”. For the same molecule, the Potency [13] was “inactive”, the Potency [14] was “inactive” and the Potency [15] was “inactive”. The Potency [17] was “inactive”.

With `ClCc1ccccn1` the Potency [1] was “inactive”, the Potency [2] was “inactive” and the outcome [3] was “inactive”. For the same molecule, the Potency [4] was “inactive”, the Potency [5] was “inactive” and the Potency [6] was “inactive”. The Potency [7] was “inactive”, the Potency [8] was “inactive” and the Potency [9] was “inactive”. The Potency [10] was “inactive”, the Potency [11] was “inactive” and the max response [12] was 0.166% (inactive) and 14.2% (inactive). For the same molecule, the Potency [16] was “inactive”, the Potency [20] was “inactive” and the Potency [13] was “inactive”. For the same molecule, the Potency [14] was “inactive”, the Potency [15] was “inactive” and the Potency [17] was “inactive”.

For `N#Cc1cccnc1`, the Potency [1] was “inactive”, the Potency [2] was “inactive” and the outcome [3] was “inactive”. The Potency [4] was “inactive”, the Potency [18] was “inactive” and the activity change, positive = activation [19] was 5.82% (inactive) and 1.56% (inactive). For the same molecule, the Potency [5] was “inactive”, the Potency [6] was “inactive” and the Potency [7] was “inactive”. For the same molecule, the Potency [8] was “inactive”, the Potency [9] was “inactive” and the Potency [10] was “inactive”. The Potency [11] was “inactive”, the max response [12] was -3.64% (inactive) and -3.39% (inactive) and the Potency [20] was “inactive”. For the same molecule, the Potency [13] was “inactive”, the Potency [14] was “inactive” and the Potency [15] was “inactive”. The Potency [17] was “inactive”.
